# Records with an inconclusive call do not appear. Entries that show only a call come without a potency. Values without a mark were called inactive. The source made the active and inactive calls. Calls come from the whole dose curve; as a rule, active = well fitted cell-killing curve with a large enough effect; inconclusive = small, poorly fitted or top-dose-only effect, or effect the other way; inactive = flat fitted curve, though single readings scatter.
# Tests used:
# Assay in all cases: Primary qHTS to identify gynecologic anti-cancer compounds using libraries of approved drugs and bioactive compounds (AID 1345084); note: nearly all actives have a fitted effect of over 55% in size
# Conditions in all cases: Gynecologic cancer cell panel viability, ATPlite luminescence, 48 h; series mostly up to 57.5 µM
# [1] = tested on: PA-1
# How it was run: (§1)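 ATP-based viability (ATPlite), 1,000 cells/well, 16 h pre-incubation, 48 h compound at 37 C, 5% CO2, 15 min RT before read.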
# [2] = tested on: SKOV3
# How it was run: as §1
# [3] = tested on: Tov-21-G
# How it was run: as §1
# [4] = tested on: Tov112D
# How it was run: as §1
# Potency is the fitted concentration of half-maximal effect.
Structure (SMILES),Potency [1],Potency [2],Potency [3],Potency [4],"activity change, negative = cytotoxicity [1]","activity change, negative = cytotoxicity [2]","activity change, negative = cytotoxicity [3]","activity change, negative = cytotoxicity [4]"
C[C@H]1C(=O)N2c3ccccc3[C@@]3(O)C[C@@H]4C(=O)N[C@](C)(c5nc6ccccc6c(=O)n54)N1[C@@H]23,inactive,inactive,inactive,inactive,–,–,–,–
O=C1N=C(N2CCOCC2)CN1c1ccc(Cl)cc1,inactive,inactive,inactive,inactive,–,–,–,–
COC(=O)c1c(C)cc(OC(=O)c2c(C)cc(OC)cc2OC)cc1O[C@@H]1O[C@H](CO)[C@@H](O)[C@H](O)[C@H]1O,inactive,inactive,inactive,inactive,–,–,–,–
O=C(/C=C\c1ccc(O)cc1)N[C@@H](Cc1ccc(O)cc1)C(=O)O,inactive,inactive,inactive,inactive,–,–,–,–
O=C(O)c1ccc(OC2OC(CO)C(O)C(O)C2O)cc1 (stereo not drawn),inactive,inactive,inactive,inactive,–,–,–,–
CC(=O)C12OC(C)(C)OC1CC1C3CCC4=CC(=O)C=CC4(C)C3(F)C(O)CC12C (stereo not drawn),inactive,inactive,inactive,inactive,–,–,–,–
C=CC1(C)C=C2CCC3C(C)(C)C(O[C@@H]4O[C@@H](CO)[C@H](O)[C@H]4O)CCC3(C)C2CC1O[C@@H]1O[C@H](C)[C@H](O)[C@H](O)[C@H]1O (stereo partly drawn),inactive,inactive,inactive,inactive,–,–,–,–
CC1=C(C(=O)O)/C(=C/CO[C@@H]2O[C@H](COC(=O)/C=C/c3ccc(O)cc3)[C@@H](O)[C@H](O)[C@H]2O)C(O)C1 (stereo partly drawn),inactive,inactive,inactive,inactive,–,–,–,–
C=C(C(=O)O)C1CCC2(C)CCCC(C)(O)C2C1 (stereo not drawn),inactive,inactive,inactive,inactive,–,–,–,–
C=C1CC2C(C)(CCC(=O)O)C(C(C)(C)O)CCC2(C)C2C(=O)OC(C)(C(=O)OC)C(=O)C12C (stereo not drawn),inactive,inactive,inactive,inactive,–,–,–,–
C=C(C)C1CCC2(C(=O)O)CCC3(C(=O)O)C(CCC4C5(C)CCC(O)C(C)(C(=O)O)C5CCC43C)C12 (stereo not drawn),inactive,inactive,inactive,inactive,–,–,–,–
CC(O)(CC(=O)O)CC(=O)OCc1ccc(O[C@@H]2O[C@H](CO)[C@@H](O)[C@H](O)[C@H]2O)cc1 (stereo partly drawn),inactive,inactive,inactive,inactive,–,–,–,–
N[C@H]1Cc2ccccc2N(O)C1=O,inactive,inactive,inactive,inactive,–,–,–,–
O=C(O[C@H]1[C@@H]2C=CO[C@@H](O[C@@H]3O[C@H](CO)[C@@H](O)[C@H](O)[C@H]3O)[C@@H]2[C@@]2(CO)O[C@@H]12)c1ccccc1,inactive,inactive,inactive,inactive,–,–,–,–
Cn1ncnc1COc1nn2c(-c3cc(F)ccc3F)nnc2cc1C(C)(C)C,inactive,inactive,inactive,inactive,–,–,–,–
C/C=C/C=C/[C@@H]1O[C@](O)([C@H](CC)C(=O)NC/C=C/C=C(\C)[C@@H](OC)[C@@H](C)C2OC(/C=C/C=C/C=C(\C)C(=O)c3c(O)cc[nH]c3=O)[C@H](O)[C@@H]2O)[C@H](O)[C@H](O)C1(C)C (stereo partly drawn),inactive,inactive,inactive,inactive,–,–,–,–
COC(=O)C1=CO[C@@H](O)C2C(CO)=CCC12 (stereo partly drawn),inactive,inactive,inactive,inactive,–,–,–,–
COc1ccc(C2(O)CCC(N3CC[C@@H](NC(=O)CNC(=O)c4cccc(C(F)(F)F)c4)C3)CC2)cn1 (stereo partly drawn),inactive,inactive,inactive,inactive,–,–,–,–
CO/N=C(/C(=O)N[C@@H]1C(=O)N2C(C(=O)O)=C(Cn3ccc(=N)n3CCO)CS[C@H]12)c1csc(N)n1,inactive,inactive,inactive,inactive,–,–,–,–
Cc1noc(=O)c2ccc(NC(=O)C(O)(CC(C)(C)c3cccc4c3OCC4)C(F)(F)F)cc12 (stereo not drawn),inactive,inactive,inactive,inactive,–,–,–,–
C[C@@H]1O[C@@H](O[C@@H]2CO[C@@H](O[C@H]3CC[C@@]4(C)C(CC[C@]5(C)C4CC=C4[C@@H]6CC(C)(C)CC[C@]6(C(=O)O[C@@H]6O[C@H](CO)[C@@H](O)[C@H](O)[C@H]6O)CC[C@]45C)[C@]3(C)CO)[C@H](O)[C@H]2O[C@@H]2O[C@H](CO)[C@@H](O)[C@H](O)[C@H]2O)[C@H](O)[C@H](O)[C@H]1O (stereo partly drawn),–,–,–,–,-2.56% [at 11.6 µM],6.8% [at 11.6 µM],4.72% [at 11.6 µM],0.619% [at 11.6 µM]
CCC(Nc1ncnc2nc[nH]c12)c1nc2cccc(F)c2c(=O)n1-c1ccccc1 (stereo not drawn),inactive,inactive,inactive,inactive,–,–,–,–
COc1cc2c(cc1OC)N1C(=O)C[C@]34C=CCN5CC[C@@H]2[C@@H](CC3)[C@]514,inactive,inactive,inactive,inactive,–,–,–,–
C=C[C@H]1CN2CC[C@H]1C[C@@H]2C(O)c1ccnc2ccc(OC)cc12 (stereo partly drawn),inactive,inactive,inactive,inactive,–,–,–,–

Structure (SMILES),Potency [1],Potency [2],Potency [3],Potency [4],"activity change, negative = cytotoxicity [1]","activity change, negative = cytotoxicity [2]","activity change, negative = cytotoxicity [3]","activity change, negative = cytotoxicity [4]"
CC1(C)CC2=C3C=CC4C5(C)CCC(O)C(C)(C)C5CCC4(C)C3(C)CCC2(C)C(O)C1 (stereo not drawn),inactive,inactive,inactive,inactive,–,–,–,–
C=C1CC23CC1CCC2C12OC(=O)C(C)(CCC1O)C2C3C(=O)O (stereo not drawn),inactive,inactive,inactive,inactive,–,–,–,–
CCOCc1nc2c(N)nc3ccccc3c2n1CC(C)(C)O,inactive,inactive,inactive,inactive,–,–,–,–
O=C(CCCCN1CCOCC1)Nc1ccc(-c2cccnc2)cc1,inactive,inactive,inactive,inactive,–,–,–,–
COC(=O)CCSCc1ccc(-c2onc(C)c2NC(=O)OC(C)c2ccccc2Cl)cc1 (stereo not drawn),inactive,inactive,inactive,inactive,–,–,–,–
N#Cc1ccc2[nH]cc(CCCCN3CCN(c4ccc5oc(C(N)=O)cc5c4)CC3)c2c1,inactive,inactive,inactive,inactive,–,–,–,–
O=C1Nc2ccccc2C(O)(c2ccccc2)C1O (stereo not drawn),inactive,inactive,inactive,inactive,–,–,–,–
COC(=O)C12C(=O)C(C)=C(O)C1(C)C(C)=CC1C3(CO)CCC(O)C(C)(C)C3CCC12C (stereo not drawn),inactive,inactive,inactive,inactive,–,–,–,–
COc1cc(/C=C/C(=O)OC[C@H]2O[C@@](CO)(O[C@H]3O[C@H](CO)[C@@H](O)[C@H](O)[C@H]3O)[C@@H](OC(=O)/C=C/c3ccc(O)c(OC)c3)[C@@H]2O)ccc1O,inactive,inactive,inactive,inactive,–,–,–,–
C[C@@]12C[C@]3(O)O[C@H](O1)[C@]1(COC(=O)c4ccccc4)[C@H]3C[C@@]12O[C@@H]1O[C@H](CO)[C@@H](O)[C@H](O)[C@H]1O,inactive,inactive,inactive,inactive,–,–,–,–
CCO[C@@H]1OC(=O)C[C@@H]1NC(=O)[C@@H]1CCCN1C(=O)[C@@H](NC(=O)c1ccc(N)c(Cl)c1)C(C)(C)C,inactive,inactive,inactive,inactive,–,–,–,–
CN=C(N)NCCCCC/C=C(/C)CC(C)C1OC(=O)C(C)C(O)/C=C/C(C)C(O)CC(O)C(C)C(O)CCC(C)C(O)CC2(O)OC(CC(OC(=O)CC(=O)O)CC(O)CC(O)C(C)C(O)/C(C)=C/CCC1C)CC(O)C2O (stereo not drawn),–,–,–,–,16.3% [at 11.6 µM],0% [at 11.6 µM],3.06% [at 11.6 µM],-6.61% [at 11.6 µM]
CC1=C(CCC(C)O[C@@H]2O[C@H](CO)[C@@H](O)[C@H](O)[C@H]2O)C(C)(C)CCC1=O (stereo partly drawn),inactive,inactive,inactive,inactive,–,–,–,–
COc1c/c(=C2\C=c3ccccc3=N2)[nH]/c1=C\c1[nH]c(C)cc1C,2 µM (active),10 µM (active),14.1 µM (active),3.55 µM (active),–,–,–,–
C/C=C1\[C@H](O[C@@H]2O[C@H](CO)[C@@H](O)[C@H](O)[C@H]2O)OC=C(C(=O)OC)[C@H]1CC(=O)O,inactive,inactive,inactive,inactive,–,–,–,–
COc1ccc(C(=O)n2c(C)c(Cc3cccc(O[C@@H](C)C(=O)O)c3)c3cc(OC(F)(F)F)ccc32)cc1,inactive,inactive,inactive,inactive,–,–,–,–
CN[C@H](CC(C)C)C(=O)N[C@H]1C(=O)N[C@@H](CC(N)=O)C(=O)N[C@H]2C(=O)N[C@H]3C(=O)N[C@H](C(=O)N[C@H](C(=O)O)c4cc(O)cc(O)c4-c4cc3ccc4O)[C@H](O[C@H]3C[C@](C)(N)[C@@H](O)[C@H](C)O3)c3ccc(c(Cl)c3)Oc3cc2cc(c3O[C@@H]2O[C@H](CO)[C@@H](O)[C@H](O)[C@H]2O[C@H]2C[C@](C)(NCc3ccc(-c4ccc(Cl)cc4)cc3)[C@@H](O)[C@H](C)O2)Oc2ccc(cc2Cl)[C@H]1O,inactive,inactive,inactive,inactive,–,–,–,–
COc1cc(/C=C/C(=O)O[C@H]2[C@H](O)[C@@H](CO)O[C@@]2(CO)O[C@H]2O[C@H](CO)[C@@H](O)[C@H](O)[C@H]2O)ccc1O,inactive,inactive,inactive,inactive,–,–,–,–
C=C1C(=O)O[C@@H]2C[C@H](C)[C@@]3(O)C=C(C(C)=O)[C@]4(CC3C[C@H]12)C(=O)O[C@H]1C[C@@H](C)C(CCC(C)=O)=CC[C@H]14 (stereo partly drawn),inactive,inactive,inactive,inactive,–,–,–,–
CC1=C(C(=O)O)/C(=C\CO[C@@H]2O[C@H](CO)[C@@H](O)[C@H](O)[C@H]2O)C(OC(=O)/C=C\c2ccc(O)cc2)C1 (stereo partly drawn),inactive,inactive,inactive,inactive,–,–,–,–
CC(C)C[C@H](CC(=O)NO)C(=O)N[C@H](C(=O)N[C@@H](C)C(=O)NCCN)C(C)(C)C,–,–,–,–,8.02% [at 11.6 µM],0% [at 11.6 µM],7.8% [at 11.6 µM],-2.79% [at 11.6 µM]
CC(O)CCC1C(CO[C@@H]2O[C@H](CO)[C@@H](O)[C@H](O)[C@H]2O)CC(O)CC1(C)C (stereo partly drawn),inactive,inactive,inactive,inactive,–,–,–,–
CC1(C=O)CC[C@]2(C(=O)O[C@@H]3O[C@H](CO)[C@@H](O)[C@H](O)[C@H]3O)CC[C@]3(C)C(=CCC4[C@@]5(C)C[C@H](O)[C@H](O[C@@H]6OC[C@@H](O)[C@H](O)[C@H]6O)[C@@](C)(CO)C5CC[C@]43C)C2C1 (stereo partly drawn),–,–,–,–,-2% [at 11.6 µM],1.41% [at 11.6 µM],-1.76% [at 11.6 µM],-0.249% [at 11.6 µM]

# Source: PubChem BioAssay (NCATS)
